Measurements published in PubChem BioAssay (NCI).
About 83,000 compounds went through this panel and 20% of them were active in at least one assay; those are over-represented in the sample as a whole.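 Compound tested at a single concentration for 48 hours in 96-well plates; a percent growth value below 10 was scored as active.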 Unmarked numbers belong to inactive results. Activity calls are given as the source filed them.

Tested on: COLO 205 colon
Test: NCI-60 one-dose screen, 48 h (100 = growth as untreated, 0 = no growth, -100 = all killed)
Conditions: 10 µM unless noted

Row | SMILES | growth
1 | C[C@@H]1O[C@@H](O[C@@H]2C[C@H](c3ccc4c(c3O)C(=O)C3=C(C4=O)[C@@]4(O)C(=O)C[C@](C)(O)C[C@@]4(O)C=C3)O[C@H](C)[C@H]2O)CC[C@@H]1O[C@H]1C[C@@H](O)[C@H](O)[C@@H](C)O1 | -19.1% (active)
2 | CC(=O)OC(c1ccccc1)C1CCOC1=O (stereo not given) | 170%
3 | C=CCN1C(=O)c2cccc3c(N4CCOCC4)ccc(c23)C1=O | -21.8% (active)
4 | O=C(CCSc1nnc2n(Cc3ccccc3)c(=O)c3c4c(sc3n12)CCCC4)N1CCN(c2ccccc2)CC1 | 102%
5 | CC1=CCC(OC(=O)C(C)(C)CC(O)(C(C)O)C(O)C2(C)C=CC(Cc3ccc(C(C)C)cc3)(C(C)C)CC2)(C(C)C)CC1 (stereo not given) | 103%
6 | c1ccc(CCNc2c3ccccc3nc3ccccc23)cc1 | 21.2%
7 | CCCCNc1nnc2n(Cc3ccccc3)c(=O)c3c4c(sc3n12)CCCC4 | 61.1%
8 | COc1ccc2cc(-c3ccnc4c(N=Nc5ccc(Cl)cc5)c(N)nn34)ccc2c1 | 110%
9 | CCO/C=N/C1=C(C#N)C(c2ccc(F)cc2)c2sc3c(F)cccc3c2O1 (stereo not given) | 78.3%
10 | COc1cc2nc3sc(C(=O)Nc4ccc(C(=O)OC(C)C)cc4)c(C(=O)Nc4ccc(Cl)cc4C)n3c(=O)c2cc1OC | 45.8%
11 | O=C(c1c[nH]c2ccccc12)c1n[nH]c(=S)n1-c1cccc(Br)c1 | 99%
12 | O=c1cc(-c2ccccc2)[nH]c2ncc(-c3ccc(F)cc3)n12 | 77.4%
13 | Clc1c(Cl)[n+](Cc2ccc3ccccc3c2)cn1Cc1ccc2ccccc2c1 | -73.9% (active)
14 | COc1ccc(/C=C/C(=O)c2cc(OC)c(OC)c(OC)c2)cc1OCC(=O)Nc1nc2ccc(OC(F)(F)F)cc2s1 | 77%
15 | COc1cccc(Nc2ncnc3cc(NC(=O)CCl)ccc23)c1 | -90% (active)
16 | COc1cc(/C=C/C(=O)c2ccc(-n3cc(CN4CCN(c5cc6c(cc5F)c(=O)c(C(=O)O)cn6C5CC5)CC4)nn3)cc2)ccc1O | 106%
17 | C=C(C)[C@@H]1CCC[C@]2(C(=O)O)CC[C@]3(C)[C@@H](CC[C@@H]4[C@@]5(C)C/C(=C/c6ccncc6)C(=O)C(C)(C)[C@@H]5CC[C@]43C)[C@@H]12 | 6.51% (active)
18 | O=C(N/N=C\c1cccc([N+](=O)[O-])c1)N/N=C/c1cccc([N+](=O)[O-])c1 | 119%

Row | SMILES | growth
19 | O=C(Cn1nnc2ccccc21)N/N=C/c1c[nH]c2ccccc12 | 37.2%
20 | Cn1cc(-c2csc(-c3c[nH]c4ccc(F)cc34)n2)c2ccnc(Cl)c21 | 52.2%
21 | CCNC(=O)Oc1ccc(/C(=C(/CC)Cc2ccccc2)c2ccc(OCCN3CCCC3)cc2)cc1 | 102%
22 | CC(=O)c1sc2sc(C(C)=O)c(C)c2c1C | 114%
23 | CN1C(=O)/C(=C/c2ccc(C(=O)Nc3ncc(Cc4cccc(Cl)c4)s3)cc2)SC1=S | 57.8%
24 | COc1ccc(C2=CC(c3cc(OC)c(OC)c(OC)c3)n3ncnc3N2)cc1 (stereo not given) | -64.8% (active)
25 | Cc1ccc(Cl)cc1NC(=O)c1sc2nc3c(cc2c1N)C(=O)CCC3 | 39.7%
26 | COc1ccc(/C=C/C(c2cc(OC)c(OC)c(OC)c2)n2cncn2)cc1 (stereo not given) | 30.7%
27 | Cc1ncc(C(=O)Nc2ccc(CN3CCN(C)CC3)c(C(F)(F)F)c2)cc1C#Cc1cnc(N)c2ncccc12 | 1.6% (active)
28 | Cc1ccc(C(=O)c2ccc(CC(=O)NN3C(=O)c4ccccc4C3=O)n2C)cc1 | 105%
29 | CN(C)CCCC1(c2ccc(F)cc2)OCc2cc(-c3ccc4cc[nH]c4c3)ccc21 (stereo not given) | 9.88% (active)
30 | O=C(/C=C/c1cccc(Cl)c1Cl)Nc1ncc(Cc2ccccc2Cl)s1 | 45.4%
31 | O=C(Nc1ccc(Cl)cc1)Oc1c(Cl)c(Cl)c(Cl)c(Cl)c1Cl | 105%
32 | CCCCNC(=O)c1cc([N+](=O)[O-])cc(C2CCCCC2)c1O | 56.4%
33 | O=C1NC(=O)/C(=C/c2c(-c3ccccc3)nc3sc(COc4ccccc4)nn23)S1 | 132%
34 | COc1ccc2c(c1)c(/C(O)=C1\COC(=O)C1=O)cn2Cc1ccc(F)cc1 | 108%
35 | CCN(CC)CCN1C(=O)c2cccc3c(/C=C/CN4C(=O)c5cccc6cccc(c56)C4=O)ccc(c23)C1=O | 80.7%
